# Screens from PubChem.
# The list is not random: actives were taken first. Their share in the collection is about 4.5%.
# hcDAF-12 act: activators of H. contortus DAF-12 nuclear receptor; actives 1.4% (n = 370,000); AID 652067; HEK293 hcDAF-12 lit1-tk-luc reporter, luminescence; 0% DMSO, 100% Δ7-dafachronic acid; activation, % at 6.8 µM;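 active = activation above the mean of all tested compounds plus 3 SD, cut at about 5.5% in these data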
# FXN GAA850 act: increases GAA850 frataxin promoter reporter activity; HEK293 lucGAA850 FXN promoter luciferase reporter, 24 h; percent of 10 µM SAHA response; activation, % at 6 µM; actives 0.56% (n = 360,000);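 active = activation above the average of all compounds screened plus 3 SD, cutoff fixed separately per campaign, cut at about 7.5% in these data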
# DAX1 inh-1: inhibitors of DAX1 repression of SF-1 activated StAR promoter; AID 652010; inhibition, % at 6.8 µM; HEK293T StAR-luciferase reporter, SF-1/DAX-1 repression relief; actives 1.1% (n = 370,000);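 active = inhibition above the mean over all tested compounds plus 3 SD, cut at about 3.6% in these data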;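 also: higher inhibition means more luminescence from relief of DAX-1 repression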
# hgDAF12 agonist: activates the H. glycines DAF-12 receptor ligand-binding domain; HEK293 GAL4-hgDAF12 UAS-luciferase reporter, agonist luminescence; normalized to butyrate control; activation, % at 6.8 µM; actives 1.8% (n = 370,000);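 active = activation above a cutoff set at the mean of all screened compounds plus 3 SD, cut at about 10% in these data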
# ssDAF12 agonist: activates DAF-12 receptor from parasite S. stercoralis; actives 1% (n = 370,000); activation, % at 6.8 µM; HEK293 ssDAF-12/GRIP1 lit1-tk-luc reporter, luminescence; % of 3 µM dafachronic acid response;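 active = activation above the mean over all tested compounds plus 3 SD, cut at about 0.9% in these data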
# DAX1 inh-2: inhibitors of human orphan nuclear receptor DAX1 (NR0B1) | actives 0.99% (n = 340,000) | P51843 | AID 504766 | inhibition, % at 6.75 µM | HEK293 Gal4-DAX1 luciferase reporter, luminescence;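 active = inhibition above the mean over all tested compounds plus 3 SD, cut at about 4.2% in these data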;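 also: inhibition shows as a rise in luminescence from relieved DAX1 repression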
# Target sequence (P51843 207-470 limits assumed): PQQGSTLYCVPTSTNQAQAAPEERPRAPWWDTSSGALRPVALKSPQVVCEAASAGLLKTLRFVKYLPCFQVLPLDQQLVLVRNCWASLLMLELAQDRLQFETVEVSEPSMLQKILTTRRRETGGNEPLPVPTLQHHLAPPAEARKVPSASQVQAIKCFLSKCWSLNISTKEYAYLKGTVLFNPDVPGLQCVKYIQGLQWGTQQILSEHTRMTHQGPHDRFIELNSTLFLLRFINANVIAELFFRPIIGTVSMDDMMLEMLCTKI
# A number is an active result; 0 = inactive; - = no result given.
SMILES,hcDAF-12 act,FXN GAA850 act,DAX1 inh-1,hgDAF12 agonist,ssDAF12 agonist,DAX1 inh-2
Cc1ccc(Nc2nc(CSc3nnc(-c4ccc(F)cc4)n3C)cs2)cc1,0,0,0,10.9,0,0
Cc1ccccc1Cn1cc(COC(=O)NCC(C)C)nn1,0,-,0,0,0,-
CCOc1ccccc1CN1CCN(CC2CC2)CC1CCO (stereo not drawn),0,0,0,0,0,0
COC[C@H]1CCCN1c1ccc2c(c1)O[C@H](C)CCN(C1CC1)S2(=O)=O,0,-,0,0,0,-
CCCc1nc2ccc(C(=O)OC)cn2c1Cc1ccccc1OC,0,-,4.2,0,0,-
O=C(OCc1cn(Cc2ccc(F)cc2F)nn1)N1CCCC1,0,-,0,0,0,-
COc1cccc(-c2ccc(CC[C@H]3O[C@H]4CC[C@H](CO)O[C@H]4C[C@H]3NS(C)(=O)=O)cc2)c1,0,-,0,0,0,-
COc1ccc(/C(C)=N/NC(=O)Cc2cc(=O)[nH][nH]2)cc1OC,0,-,0,0,0,-
O=C(C1CCCN1S(=O)(=O)c1cccc2nsnc12)N1CCN(c2ccccc2)CC1 (stereo not drawn),-,0,-,-,-,0
O=[N+]([O-])c1ccc2cn(-c3ccccc3)nc2c1,6.0,0,0,13.2,1.1,0
O=C(Cc1ccc2cccnc2c1)c1ccc(O)cc1O,0,0,0,10.7,0,0
O=C(OCC#CCSc1nnc(-c2ccccc2)o1)c1ccc(F)cc1,0,-,-,0,0,-
COc1ccc(S(=O)(=O)N2CCCC2C(=O)Nc2nc3c(s2)CCCC3)cc1 (stereo not drawn),0,0,0,0,0,0
COc1ccc(CN2CCC(CNC(=O)Nc3ccc(C)c(F)c3)CC2)cc1,0,-,0,0,0,-
CC(C)C[C@@H](CCCc1ccccc1)CCC(=O)N(c1ccccc1)c1ccccc1,0,-,0,0,0,-
O=C(Nc1nc2c(s1)CCCC2)c1ccc(N2C(=O)CCC2=O)cc1,0,0,4.2,0,0,0
CC(NC(=O)CN1C(=O)NC2(CCCCC2)C1=O)c1ccc(S(N)(=O)=O)cc1 (stereo not drawn),0,0,3.9,0,0,0
COc1ccc(CNC(=O)C2CC(c3ccc(OC)cc3)=NO2)cc1 (stereo not drawn),0,0,0,0,0,0
O=C(O)Cc1ccc2sc(-c3ccccc3)nc2c1,0,0,0,0,0,0
Cc1ccc2nc(NC(=O)C3CCCN3C(=O)OC(C)(C)C)sc2c1 (stereo not drawn),0,0,0,0,0,0
Cc1ccccc1NC(=O)c1ccc2c(c1)OCCO2,0,0,0,0,0,0
O=C(O)C(CO)N=Cc1c(O)c2ccccc2oc1=O (stereo not drawn),0,0,0,0,0,0
CC(=O)Nc1cc2c(cc1Cl)Cc1cc(Cl)ccc1-2,0,0,0,0,0,0
O=[N+]([O-])c1ccc2nc(C(O)C(O)c3nc4ccc([N+](=O)[O-])cc4[nH]3)[nH]c2c1 (stereo not drawn),0,0,0,0,1.0,0
COc1ccc(OCC(=O)Nc2nc3c(s2)CCCC3)cc1,0,0,0,0,0,0
SMILES,hcDAF-12 act,FXN GAA850 act,DAX1 inh-1,hgDAF12 agonist,ssDAF12 agonist,DAX1 inh-2
CC(=O)Nc1cc(C(=O)OCC(=O)c2ccccc2)ccc1C,7.0,0,0,12,0,0
O=C(Nc1ccccc1)Nc1cccc2ccccc12,0,0,0,0,0,0
C/C(=N\NC(=O)c1cccs1)c1ccc2ccccc2c1,0,0,0,11,0,0
O=C(Cc1ccccc1[N+](=O)[O-])NCCc1ccc(F)cc1,0,0,0,0,5.1,0
COC(=O)c1ccc(-c2n[nH]c(=O)c3ccccc23)cc1,0,0,0,0,0,0
CN(C)c1ccc(-c2nc3ncc(Cl)cc3[nH]2)cc1,0,-,0,0,0,-
O=C(COC(=O)c1ccc2ccccc2n1)NCc1ccccc1,0,0,0,0,0,4.9
Cc1ccccc1C(=O)NC=C1C(=O)OC(C)(C)OC1=O,0,0,0,0,0,4.2
O=C(c1ccccc1)c1cnc(-c2ccc(Cl)cc2)s1,0,0,0,12,0,5.0
CCOC(=O)CC[C@H]1CC[C@]2(CCCN(C(=O)c3cccnc3)C2)O1,0,-,0,0,0,-
COC(=O)N1C[C@H](OC(=O)c2ccc(-c3ccccc3)cc2)[C@H]2C[C@@H]1c1ccccc1O2,0,-,0,0,0,-
